# An excerpt weighted towards active compounds, which were near 2.2% of everything screened.
# ADAM10 inh = ADAM10 inhibition, QFRET primary screen; recombinant ADAM10, EDANS/DABCYL FRET peptide cleavage, 3 h; AID 720582; hit rate 0.62% among 370,000; inhibition, % at 7 µM;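 active = inhibition above a per-campaign cutoff equal to the mean of compounds falling between control-based bounds plus 3 SD, cut at about 20% in these data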
# Target sequence (O14672 214-748 limits assumed): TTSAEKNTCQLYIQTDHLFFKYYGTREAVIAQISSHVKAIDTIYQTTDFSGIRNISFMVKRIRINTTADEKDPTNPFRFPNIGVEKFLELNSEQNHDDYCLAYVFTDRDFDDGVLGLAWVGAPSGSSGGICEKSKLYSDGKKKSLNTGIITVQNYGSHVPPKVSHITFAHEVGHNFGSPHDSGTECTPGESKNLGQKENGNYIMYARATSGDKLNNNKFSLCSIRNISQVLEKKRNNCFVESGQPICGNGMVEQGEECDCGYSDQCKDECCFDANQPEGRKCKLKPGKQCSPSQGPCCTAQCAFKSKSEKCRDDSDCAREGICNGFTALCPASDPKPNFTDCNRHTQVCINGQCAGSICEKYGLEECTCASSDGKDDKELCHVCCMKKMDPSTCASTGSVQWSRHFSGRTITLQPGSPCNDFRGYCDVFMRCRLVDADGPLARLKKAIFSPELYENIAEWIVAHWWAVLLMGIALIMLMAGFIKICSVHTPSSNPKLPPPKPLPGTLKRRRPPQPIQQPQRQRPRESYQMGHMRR
# ADAM17 inh = inhibits human ADAM17 | P78536 | recombinant ADAM17, EDANS/DABCYL FRET peptide cleavage | inhibition, % at 6.95 µM | hit rate 0.83% among 370,000 | AID 720648;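 active = inhibition above the mean of compounds lying between control limits plus 3 SD, set per campaign, cut at about 8.5% in these data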
# GC-A act = GC-A (human) enzyme activation | P16066 | activation, % at 10 µM | HEK293 GC-A cells, cGMP TR-FRET, EC30 ANP; 0% at EC30 ANP, 100% saturating ANP | hit rate 0.14% among 370,000; in the data active = activation above about 40%
# NPR2 activator = GC-B (human) receptor activation; hit rate 0.11% among 370,000; HEK293-GC-B cells, CNP EC30, cGMP TR-FRET; 0% at EC30 CNP, 100% saturating CNP; AID 1920062; activation, % at 10 µM; P20594;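 active = activation at 10 µM reaching about 35% in either raw or pattern-adjusted values, limit read from the data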
# KLK7 zymogen act = proKLK7 (human) activation, primary screen; AID 652039; hit rate 0.9% among 370,000; P49862; activation, % at 7 µM; purified proKLK7, EDANS-DABCYL substrate fluorescence; 100% is mature enzyme control, 0% vehicle;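 active = activation above the mean of all tested compounds plus 3 SD, computed per campaign excluding outliers beyond control limits, cut at about 13% in these data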
# ADAM10 confirm = confirmation of inhibitors of human ADAM10; shares compounds with ADAM10 inh; ADAM10 QFRET peptide cleavage, EDANS fluorescence; inhibition, % at 6.95 µM; hit rate 1% among 2,100;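 active = inhibition above about 20% chosen separately for each screening run, limit read from the data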
# ADAM17 ctr = ADAM17 inhibition, counter-screen for ADAM10 exosite hits; inhibition, % at 6.95 µM; ADAM17 QFRET peptide cleavage, EDANS fluorescence; hit rate 0.5% among 2,100; shares compounds with ADAM10 inh;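 active = mean triplicate inhibition above the solvent-only control wells' mean plus 3 SD, cut at about 12% in these data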
# A number is an active result; n = inactive; x = no result shown.
SMILES,ADAM10 inh,ADAM17 inh,GC-A act,NPR2 activator,KLK7 zymogen act,ADAM10 confirm,ADAM17 ctr
CCCCCCN1CCS(=O)(=O)N(Cc2ccc(C)cc2)C(C(=O)OC)C1 (stereo not given),n,n,n,n,n,x,x
Cc1cccc(-c2cccc3c4c([nH]c23)[C@@H]2C[C@H](N(C)C(=O)Nc3ccccc3)[C@H]([C@H](C)O)CN2CC4)c1,n,n,n,n,n,x,x
COC(=O)c1cccc(Cn2ccc3ccc(-c4ccc5ccn(C(=O)c6cccc(OC)c6)c5c4)cc32)c1,n,n,n,n,n,x,x
CCN(c1ccccc1)S(=O)(=O)c1ccc(N2CCN(c3ccc(O)cc3)CC2)nc1,25.1,n,n,n,n,n,n
COc1ccc2c(c1)[C@]1(C(=O)N2C)C2=C(CCCC2=O)Oc2cc(C)oc(=O)c21,n,n,n,n,n,x,x
N#Cc1ccc(OC[C@@H](O)CN2CCC(C(O)(c3ccccc3)c3ccccc3)CC2)cc1F,n,n,n,n,n,x,x
Cc1ccc(NC(=O)CNc2ccc(Cl)c(Cl)c2)cc1S(=O)(=O)N(C)C,23.2,n,n,n,n,n,n
CCOc1ccc(NS(=O)(=O)c2ccc(OC)c(C)c2)cc1,n,n,n,n,n,x,x
CCCCNC(=O)C[C@H]1C[C@@]2(C(=O)OC)C(=C[C@H](C3CCCC3)O[C@@H]2C)N(Cc2cccc3ccccc23)C1=O,24,n,n,n,n,n,n
COC(=O)[C@]12C[C@H](CC(=O)N3CCCCC3)C(=O)N(CCc3ccc(OC)c(OC)c3)C1=C[C@H](COCc1ccccc1)O[C@@H]2C,58,n,n,n,n,n,n
COc1ccc(/C=N/NC(=O)c2ccn[nH]2)cc1COc1ccc(Cl)cc1,20.1,n,n,n,n,n,n
CCc1ccc(/C=C/C(=O)c2cc(Br)ccc(=O)c2O)cc1,n,n,n,n,n,x,x
O=C(Nc1cccc(C(F)(F)F)c1)OCCCN1CCC2(CCC(c3ccccc3)CC2)C1=O (stereo not given),n,n,n,n,n,x,x
OC(CSc1c(Cl)cccc1Cl)CN1CCN(c2ccc(F)cc2)CC1 (stereo not given),20.9,11.4,n,n,n,n,n
O=C(CSc1nc2ccccc2[nH]1)NN=Cc1ccccc1C(=O)O,n,n,n,n,n,x,x
COc1ccc2c3c([nH]c2c1)[C@]1(CCNC=O)Nc2ccccc2C1=NCC3,n,n,n,n,x,x,x
O=C(Oc1ccc2ccccc2c1)c1ccco1,n,n,n,n,n,x,x
CCC(C)n1nnc2c(=O)oc3ccccc3c21 (stereo not given),x,x,n,n,x,x,x
CCN(C)c1nc(C)nc2c1nnn2Cc1ccccc1,n,n,n,n,n,x,x
COC(=O)[C@]12C[C@H](CC(=O)NCc3cccs3)C(=O)N(Cc3cccc4ccccc34)C1=C[C@H](C1CCCC1)O[C@@H]2C,21,n,n,n,n,n,n
CC1OC2(OC1C)C(=O)Nc1ccccc12 (stereo not given),n,n,n,n,n,x,x
COc1ccc(NS(=O)(=O)c2cccc(NC(=O)C3=NN(c4ccccc4)C(=O)CC3)c2)cc1,n,n,n,n,n,x,x
Cc1ccc(C2(c3ccccc3)NC(=O)N(CC(=O)NCc3ccccc3)C2=O)cc1C (stereo not given),23,n,n,n,n,n,n
Cc1cc(C)c(O)c(-c2cc(C(=O)Nc3ccc(S(=O)(=O)N4CCOCC4)cc3)[nH]n2)c1,21.1,n,n,n,n,n,n
COc1ccccc1NC(=O)c1ccccc1NC(=O)c1cccs1,21.0,n,n,n,n,n,n
SMILES,ADAM10 inh,ADAM17 inh,GC-A act,NPR2 activator,KLK7 zymogen act,ADAM10 confirm,ADAM17 ctr
COc1ccccc1NC(=O)Cc1nnc(SCC(=O)Nc2ccccc2F)n1C,n,n,n,n,n,x,x
C=CCN1C(=O)[C@H](CC(=O)NCC23CC4CC(CC(C4)C2)C3)[C@@]2(C(=O)OCC)CCCC=C12,n,n,n,n,n,x,x
O=c1[nH]c(CN2CCN(c3ccccc3Cl)CC2)nc2ccsc12,n,n,n,n,n,x,x
CC1(C(=O)NCc2cccc3ccccc23)CCN1Cc1ccccc1OC(F)F (stereo not given),20.9,n,n,n,n,n,n
Cc1noc(C)c1COc1cccc(C(=O)OCCOc2ccc(F)cc2)c1,25.8,n,n,n,n,n,n
O=C(NC1CCCN(Cc2ccc(Cl)cc2)C1)c1cccc(F)c1 (stereo not given),82.4,n,n,n,n,n,n
CC(C)C(=O)NC(c1cccc([N+](=O)[O-])c1)c1ccc2cccnc2c1O (stereo not given),n,n,n,n,n,x,x
CCOC(=O)Cn1cc(CN2CCS(=O)(=O)N(Cc3ccc(Cl)cc3)C(C(=O)OC)C2)nn1 (stereo not given),n,n,n,n,n,x,x
O=S(=O)(NCc1ccc(Cl)c(Cl)c1)c1cc(Cl)ccc1N1CC[C@@H](O)C1,20.6,n,n,n,n,n,n
CCCC1CC(C)(c2csc(Nc3ccc(OCC)cc3)n2)OC1=O (stereo not given),21.1,n,n,n,n,n,n
CCN(Cc1cn(Cc2ccc(C)cc2)nn1)S(=O)(=O)c1ccccc1Br,n,n,n,n,n,x,x
CCOC(=O)CNC(=O)CSc1nnc(-c2ccccc2)n1CC,n,n,n,n,n,x,x
CCOC(=O)N1CCN(C(=O)C[C@H]2C[C@@]3(C(=O)OC)C(=C[C@H](C4CCCC4)O[C@@H]3C)N(Cc3cccc4ccccc34)C2=O)CC1,24,n,n,n,n,n,n
CO[C@H]([C@H](C)/C=C/N(C)C=O)[C@@H](C)C(=O)CC[C@H](C)[C@H](O)[C@H](C)[C@H]1OC(=O)/C=C/C(C)=C/C[C@H](O)C[C@@H]2C=CC[C@@H](C[C@H](OC)[C@@H](C)[C@@H](OC)C[C@@H](OC)[C@@H]1C)O2,n,n,n,n,x,x,x
O=C(/C=C/c1ccccc1)Nc1ccc(NC(=O)c2cccs2)cc1,21.7,n,n,n,n,n,n
CCOc1ccc(NC(=S)N(Cc2ccc(Cl)cc2)Cc2ccco2)cc1,24,n,n,n,n,n,n

# High-throughput results: PubChem, several laboratories
